The source made the active and inactive calls. Calls follow the shape of the dose curve; as a rule, active = well fitted inhibition curve with a large enough effect in the repeat runs (not every such curve was filed as active); inconclusive = weak or mixed curves; inactive = flat fitted curve, though single readings scatter.
Molecular target: Thyrotropin-releasing hormone receptor (Homo sapiens) (UniProt P34981)
Assay: qHTS assay to identify small molecule antagonists of the thyrotropin-releasing hormone receptor (TRHR) signaling pathway (AID 1346877)
Conditions: TRHR-HEK293, TRH-induced calcium fluorescence, antagonist mode; series mostly up to 51.3 µM; activity, negative = inhibition: at the top concentration
Text: National Center for Advancing Translational Sciences [NCATS]
NIH Chemical Genomics Center [NCGC]
U.S. Environmental Protection Agency [EPA]
National Institutes of Environmental Health Sciences [NIEHS]
National Toxicology Program [NTP]
U.S. Food and Drug Administration [FDA]
Thyrotropin-releasing hormone (TRH) receptor (TRHR) is a G-protein-coupled receptor which binds the tripeptide thyrotropin releasing hormone. TRHR is found in the brain and, when bound by TRH, acts (through phospholipase C) to increase intracellular inositol trisphosphate. It plays a crucial role in the anterior pituitary where it controls the synthesis and secretion of thyroid stimulating hormone and prolactin. The TRHR-Hek293 assay is a cell-based assay, and it has the potential to screen G protein-coupled receptors. A compound/drug can either activate (agonist) or suppress (antagonist) GPCRs that can be monitored by levels of intracellular calcium. In this assay, the Tox21 10K compound library was screened to identify potential TRHR antagonists.
Tox21 Assay Protocol Summary:
The TRHR-Hek293 cells were dispensed at 1500cells/4uL/well in 1536-well black-clear bottom plates using a Multidrop dispenser. After the assay plates were incubated at a 37 C/5% CO2 incubator for 18 hours, 4 uL of Dye-Loading Solution was added to each well. The plates were incubated at 37 C for 2 hours. For agonist mode, 23 nL of compounds dissolved in DMSO, positive controls or DMSO only was transferred to the assay plate by a pin tool. The fluorescence intensity in the plates was measured using FDSS 7000EX kinetic plate reader for 3 min at 1 sec intervals. For antagonist mode, 23 nL of compounds dissolved in DMSO, positive controls or DMSO only was transferred to the assay plate by a pin tool. After 5 min incubation at room temperature, 1 uL of TRH was added on the top of the cell/compound mixtures to achieve a final agonist concentration of 1 nM. The fluorescence intensity in the plates was measured using FDSS 7000EX kinetic plate reader for 3 min at 1 sec intervals. Each test compound was measured at 15 concentrations and in triplicates.
% is scaled to controls: 0 for no effect and ±100 for the full control effect.

Sequence of Thyrotropin-releasing hormone receptor (Homo sapiens) (P34981 whole entry, looked up): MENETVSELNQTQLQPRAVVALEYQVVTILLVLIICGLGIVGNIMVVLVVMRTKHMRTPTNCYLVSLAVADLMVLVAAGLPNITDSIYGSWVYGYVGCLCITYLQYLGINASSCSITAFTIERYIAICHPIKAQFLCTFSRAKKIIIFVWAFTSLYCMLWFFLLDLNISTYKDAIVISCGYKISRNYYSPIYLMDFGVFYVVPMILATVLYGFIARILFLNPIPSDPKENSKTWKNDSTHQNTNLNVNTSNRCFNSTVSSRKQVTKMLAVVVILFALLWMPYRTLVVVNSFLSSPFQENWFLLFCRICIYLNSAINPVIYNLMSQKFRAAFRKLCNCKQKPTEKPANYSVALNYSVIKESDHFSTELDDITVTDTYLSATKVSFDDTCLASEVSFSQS

Structure (SMILES)	activity, negative = inhibition
CC(=O)Nc1ccc(S(=O)(=O)Nc2ccc([N+](=O)[O-])cc2)cc1	-7.05% [at 23.6 µM] (inactive)
O=C(O)c1ccc(Cl)cc1Cl	-1.55% (inactive)
C[C@@H]1O[C@@H](O[C@@H]2[C@@H](O)[C@H](OCCc3ccc(O)c(O)c3)O[C@H](CO[C@@H]3O[C@H](CO)[C@@H](O)[C@H](O)[C@H]3O)[C@H]2OC(=O)/C=C/c2ccc(O)c(O)c2)[C@H](O)[C@H](O)[C@H]1O	1.7% (inactive)
CCOCCOCCOCC	5.39% (inactive)
CCOC(=O)[C@H](CCc1ccccc1)N[C@@H](C)C(=O)N1C(=O)N(C)C[C@H]1C(=O)O	-4.86% [at 23.6 µM] (inactive)
CCOc1cc([N+](=O)[O-])c(OCC)cc1N1CCOCC1	3.35% (inactive)
CCOC(=O)/C=C/c1ccccc1	2.94% (inactive)
CCN(CC)CC(=O)Nc1c(C)cccc1C	-0.178% [at 23.6 µM] (inactive)
CC(=O)N[C@@H](CCC(=O)O)C(=O)O	-0.257% [at 23.6 µM] (inactive)
O=C(CS(=O)Cc1ccco1)NC/C=C\COc1cc(CN2CCCCC2)ccn1 (stereo not given)	7.69% [at 23.6 µM] (inactive)
CC(C)c1ccc2cc(C(C)C)ccc2c1	-0.426% (inactive)
O=C(O)c1cc(Cl)cc([N+](=O)[O-])c1Cl	-1% (inactive)
CNC(=O)[C@H]1O[C@@H](n2cnc3c(NCc4cc(Cl)ccc4OCc4cc(C)no4)ncnc32)[C@H](O)[C@@H]1N	2.27% (inactive)
OCCN(CCO)c1cccc(Cl)c1	0.967% (inactive)
COCCc1ccc(OCC2CO2)cc1 (stereo not given)	-2.9% [at 23.6 µM] (inactive)
COC(=O)C1CC(=O)C(C(=O)OC)CC1=O (stereo not given)	1.02% [at 4.65 µM] (inactive)
CC(=O)NCCCCCC(=O)O	10.4% [at 23.6 µM] (inactive)
Cc1[nH]cnc1-c1ccc(Cl)cc1	-0.0681% [at 23.6 µM] (inactive)
FC(F)(F)c1ccccc1-n1ccnc1	15.8% [at 23.6 µM] (inactive)
CCCCNc1ccc(C(=O)OCCN(C)C)cc1	1.84% [at 23.6 µM] (inactive)

Structure (SMILES)	activity, negative = inhibition
C[C@H](CCC(=O)O)[C@H]1CC[C@H]2[C@@H]3C(=O)C[C@@H]4CC(=O)CC[C@]4(C)[C@H]3CC(=O)[C@]12C	-0.646% [at 23.6 µM] (inactive)
CCCN1C[C@H](CSC)C[C@@H]2c3cccc4[nH]cc(c34)C[C@H]21	-0.404% [at 23.6 µM] (inactive)
COCCOCCOCCOCCOCCO	-1.08% (inactive)
Cc1cccc2nccnc12	0.806% (inactive)
CCCCCCOC(=O)CC	0.933% (inactive)
c1ccc2c(c1)ccc1c3ccccc3ccc21	-4.47% [at 23.6 µM] (inactive)
CC(=C(CCOC(=O)C(C)C)SSC(CCOC(=O)C(C)C)=C(C)N(C=O)Cc1cnc(C)nc1N)N(C=O)Cc1cnc(C)nc1N	0.233% [at 23.6 µM] (inactive)
CCCCCCCC/C=C\CCCCCCCC(=O)OCCCC	8.97% [at 10.5 µM] (inactive)
CCOC(=O)c1ccc(OC(=O)CCCCCN=C(N)N)cc1	-1.08% [at 23.6 µM] (inactive)
c1ccc2nccnc2c1	5.69% (inactive)
CN(C)CCOCCO	1.88% (inactive)
O=C1c2cccc3c2[C@H](CCC3)CN1[C@@H]1CN2CCC1CC2	-0.0262% [at 23.6 µM] (inactive)
COc1cc2c(cc1OC)C(=O)CC2	-5.21% [at 23.6 µM] (inactive)
N[C@@H](COP(=O)(O)O)C(=O)O	-1.81% [at 10.5 µM] (inactive)
CN(C)c1ccc(C=O)cc1	-4.18% (inactive)
O=C(O)c1cc(Br)c(O)c(Br)c1	-10.2% (inactive)
CO[C@@H]1[C@@H](OC(N)=O)[C@@H](O)[C@H](Oc2ccc3c(O)c(NC(=O)c4ccc(O)c(CC=C(C)C)c4)c(=O)oc3c2C)OC1(C)C	3.88% [at 23.6 µM] (inactive)
O=C(/N=N/C(=O)OCc1ccccc1)OCc1ccccc1	3.28% (inactive)
C#CC(C)N(C)C(=O)Nc1ccc(Cl)cc1 (stereo not given)	-0.061% (inactive)
C=COCCOCCOCCOC=C	-8.78% (inactive)

Reference: PubChem BioAssay (Tox21)
